SMILES strings stand for the structures.

The results in this text go back to paper PMC5540273 (PLoS ONE, 2017).

Some test systems named below: TLK1; TLK2; TNIK; TNK1; TNK2; TNNI3K; TRKB; TRPM6; TSSK1B; TSSK3; TTK; TXK; TYRO3; ULK1; ULK2; ULK3.
Conditions in all cases: concentration: 1 μM, replicates: in singlicate; n = 1
A further assay relates to T1, TRKA.
T1 construct: gene NTRK1

Another assay deals with T2, TRKC.
T2 construct: gene NTRK3

The subject of assay [1] is TYK2(JH1domain-catalytic).
In assay [2] the test system is TYK2(JH2domain-pseudokinase).
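Further: KINOMEscan kinase panel screen.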

`O=C1NC(=O)C(c2ccc(Cl)cc2)=C1Nc1cccc(Cl)c1` [SB-317651]: the “%Inh” value with TLK1 worked out at 12%; in the assay on TLK2, 0%; in the assay on TNIK, 0%; with TNK1, 0%; in the assay on TNK2 it was 0%; in the assay on TNNI3K it was 0%. Further, the “%Inh” value in the assay on TRKA worked out at 23%; in the assay with TRKB it was 21%; with TRKC it was 0%; with TRPM6, 0%; in the assay with TSSK1B, 0%; in the assay with TSSK3, 18%. Moreover, the “%Inh” value with TTK was determined as 0%; in the assay on TXK, 12%; in assay [1] it was 0%; in assay [2], 0%; with TYRO3, 0%; in the assay with ULK1 it was 11%. Moreover, the “%Inh” value in the assay on ULK2 worked out at 25%; in the assay with ULK3, 1%.

`CS(=O)(=O)Cc1ccc(Nc2nccc(-c3c(-c4cccc(NC(=O)C5CCCCC5)c4)nn4ncccc34)n2)cc1` [GSK350559]: the “%Inh” value in the assay on TLK1 was determined as 16%; with TLK2, 0%; with TNIK it was 0%; in the assay with TNK1, 29%; in the assay with TNK2, 13%; in the assay on TNNI3K it was 0%. Also, the “%Inh” value in the assay with TRKA was determined as 39%; with TRKB, 16%; with TRKC, 27%; with TRPM6, 0%; with TSSK1B, 14%; with TSSK3, 8%. Further, the “%Inh” value in the assay on TTK is given as 0%; with TXK it was 17%; in assay [1], 0%; in assay [2] it was 12%; in the assay with TYRO3, 18%; with ULK1 it was 5%. In addition, the results for the “%Inh” value in the assay on ULK2 and in the assay with ULK3 were 20% and 18%, respectively.

Regarding `COc1cccc(CNC(=O)NC2CCN(c3ccnc(Nc4ccc(F)cc4)n3)C2)c1` (stereo not drawn) [GSK1379723], the “%Inh” value in the assay on TLK1 came out at 0%; in the assay with TLK2 it was 0%; in the assay with TNIK it was 0%; in the assay with TNK1, 0%; in the assay on TNK2, 16%; in the assay on TNNI3K, 4%. Further, the “%Inh” value is on record as 0% in the assay with TRKA; 0% with TRKB; 5% in the assay on TRKC; 0% in the assay with TRPM6; 1% in the assay with TSSK1B; 16% in the assay on TSSK3. Also, the “%Inh” value in the assay on TTK is on record as 17%; with TXK, 100%; in assay [1], 20%; in [2], 22%; with TYRO3 it was 17%; in the assay on ULK1 it was 19%. The “%Inh” value in the assay on ULK2 came out at 1%; with ULK3, 4%.

In the case of `NS(=O)(=O)c1cccc(N/C=C2\C(=O)Nc3ccc(S(=O)(=O)Cc4c(Cl)cccc4Cl)cc32)c1` [GSK398099], the “%Inh” value in the assay with TLK1 came out at 75%; with TLK2 it was 0%; in the assay on TNIK, 91.8%; with TNK1, 0%; with TNK2, 26%; in the assay on TNNI3K, 4%. In addition, the “%Inh” value in the assay with TRKA was found to be 49%; with TRKB it was 0%; with TRKC it was 29%; in the assay with TRPM6 it was 37%; in the assay with TSSK1B, 21%; with TSSK3, 14%. The “%Inh” value with TTK was 0%; with TXK it was 6%; in [1] it was 30%; in [2], 27%; in the assay on TYRO3, 0%; in the assay on ULK1, 13%. The “%Inh” value is reported as 4% in the assay on ULK2 and 19% in the assay on ULK3.

For the molecule `Cc1c(Cn2c3ccccc3n3c(=O)cc(N4CCOCC4)nc23)cccc1C(F)(F)F` [GSK2306394], the “%Inh” value in the assay on TLK1 was determined as 5%; in the assay on TLK2, 0%; in the assay with TNIK it was 0%; in the assay on TNK1, 0%; in the assay with TNK2, 3%; with TNNI3K, 0%. The “%Inh” value with TRKA came out at 0%; in the assay with TRKB it was 0%; in the assay with TRKC, 0%; in the assay on TRPM6, 0%; with TSSK1B, 3%; with TSSK3, 0%. Besides, the “%Inh” value was 27% in the assay on TTK; 0% in the assay with TXK; 26% in assay [1]; 0% in [2]; 0% in the assay on TYRO3; 21% in the assay on ULK1. For the same molecule, the “%Inh” value turned out to be 0% in the assay with ULK2 and 7% in the assay with ULK3.

`COC(=O)C(NC(=O)NC1CCN(c2ccnc(Nc3ccc(F)cc3)n2)C1)c1ccccc1` (stereo not drawn) [GSK1379712]: the “%Inh” value in the assay on TLK1 is given as 14%; in the assay with TLK2, 6%; with TNIK, 17%; in the assay on TNK1 it was 0%; in the assay with TNK2, 0%; in the assay with TNNI3K, 24%. In addition, the “%Inh” value in the assay on TRKA is reported as 51%; in the assay with TRKB, 6%; in the assay on TRKC it was 29%; in the assay with TRPM6 it was 44%; with TSSK1B, 14%; in the assay with TSSK3, 23%. Besides, the “%Inh” value in the assay with TTK is given as 3%; with TXK, 0%; in [1], 13%; in [2] it was 22%; with TYRO3, 0%; in the assay on ULK1 it was 0%. For the same molecule, the “%Inh” value in the assay with ULK2 amounted to 3%; in the assay on ULK3, 4%.

For `O=C(Nc1n[nH]c2nc(-c3ccco3)c(Br)cc12)C1CCN(Cc2ccccc2)C1.O=C(O)[C@H](O)[C@@H](O)C(=O)O` (stereo not drawn) [SB-742034], the “%Inh” value in the assay on TLK1 is listed as 5%; in the assay on TLK2 it was 6%; in the assay with TNIK it was 17%; in the assay with TNK1, 13%; with TNK2, 6%; in the assay with TNNI3K, 0%. The “%Inh” value in the assay with TRKA is given as 48%; in the assay on TRKB, 17%; in the assay with TRKC it was 0%; with TRPM6 it was 1%; in the assay on TSSK1B, 0%; in the assay on TSSK3, 0%. For the same molecule, the “%Inh” value with TTK is listed as 4%; in the assay with TXK, 0%; in [1], 5%; in [2] it was 0%; with TYRO3 it was 0%; in the assay on ULK1 it was 5%. For the same molecule, the “%Inh” value in the assay with ULK2 was determined as 19%; in the assay on ULK3, 6%.

Regarding `Fc1ccc(-c2nc3n(c2-c2ccncc2)CCS3)cc1` [GI98581], the “%Inh” value was 0% in the assay on TLK1; 0% with TLK2; 18% in the assay with TNIK; 0% in the assay on TNK1; 11% in the assay on TNK2; 2% in the assay on TNNI3K. The “%Inh” value in the assay with TRKA is 11%; in the assay on TRKB it was 0%; in the assay with TRKC it was 17%; in the assay on TRPM6, 23%; with TSSK1B it was 0%; in the assay on TSSK3 it was 22%. For the same molecule, the “%Inh” value with TTK turned out to be 0%; in the assay with TXK, 0%; in assay [1], 8%; in assay [2] it was 11%; with TYRO3 it was 0%; in the assay on ULK1, 2%. The “%Inh” value in the assay on ULK2 and in the assay on ULK3 was 0% throughout.

Turning to `COC(=O)c1cccc(NC(=O)NC2CCN(c3ccnc(Nc4ccc(OC)cc4)n3)C2)c1` (stereo not drawn) [GSK1379746], the “%Inh” value amounted to 0% in the assay with TLK1; 0% with TLK2; 0% with TNIK; 0% in the assay on TNK1; 12% in the assay on TNK2; 0% with TNNI3K. Further, the “%Inh” value with TRKA was determined as 34%; in the assay on TRKB, 71%; in the assay with TRKC it was 86%; in the assay on TRPM6, 11%; with TSSK1B it was 13%; in the assay on TSSK3 it was 7%. For the same molecule, the “%Inh” value amounted to 0% in the assay with TTK; 8% with TXK; 33% in assay [1]; 51% in assay [2]; 0% with TYRO3; 0% in the assay on ULK1. Moreover, the “%Inh” value with ULK2 was determined as 3%; with ULK3 it was 9%.
